Reference: PubChem BioAssay (EPA / NIEHS)
Calls of active or inactive are those of the source. How the source made its calls: active means hit-call score of the fitted dose curve at least 0.9, where 1 is the maximum; inactive means score below 0.9.

Read-out: Macrophage colony-stimulating factor (MCSF), CSF1 (gene 1435)
Test: BSK_hDFCGF_MCSF: BioMAP Diversity Plus: hDFCGF Assay for Macrophage colony-stimulating factor (MCSF) Biomarker Activity (AID 2283060)
Settings: primary human foreskin fibroblasts; actives raise or lower the signal
Procedure, shortened: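 M-CSF levels read by ELISA at 24 h post-dosing in human skin fibroblasts. Parallel cultures stained with SRB assessed cytotoxicity at the same time point; response fitted in both directions against the DMSO baseline.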

**Q.** How did the outcome turn out when O=C(O)c1ccccc1-n1cc(C(=O)O)c(=O)c2cc(Nc3c(F)cc(F)cc3Cl)c(Cl)cc21 was run?
**A.** inactive

**Q.** How did the outcome turn out when COc1cccc([C@H](O)C2CCN(CCc3ccc(F)cc3)CC2)c1OC was run?
**A.** inactive

**Q.** With CC1(C)NC(=O)N(c2ccc([N+](=O)[O-])c(C(F)(F)F)c2)C1=O as the compound, how does the outcome read?
**A.** inactive

**Q.** For CC/C(=C(/CC)c1ccc(O)cc1)c1ccc(O)cc1, which AC50 is on record?
**A.** 20 µM (active)

**Q.** For CCCCCCCCCCCO, which AC50 is on record?
**A.** 29.8 µM (active)

**Q.** Which AC50 does the source give for Cc1cc(F)ccc1-c1cc(N2CC[C@@H](O)[C@H]2CO)ncc1N(C)C(=O)C(C)(C)c1cc(C(F)(F)F)cc(C(F)(F)F)c1 here?
**A.** 11.1 µM (active)

**Q.** How did the outcome turn out when Cc1cn([C@H]2C[C@H](N=[N+]=[N-])[C@@H](CO)O2)c(=O)[nH]c1=O was run?
**A.** inactive

**Q.** How did the outcome turn out when CCCCCCCC[Si](OCC)(OCC)OCC was run?
**A.** inactive

**Q.** How did the outcome turn out when O=C(O)Cc1cc(I)c(Oc2ccc(O)c(I)c2)c(I)c1 was run?
**A.** inactive

**Q.** Which outcome does the source give for CN1C(=O)CC[C@H]1c1cccnc1 here?
**A.** inactive

**Q.** How did the outcome turn out when O=c1c(-c2ccc(O)cc2)coc2cc(O)cc(O)c12 was run?
**A.** inactive

**Q.** Which outcome does the source give for CCCC(=O)OCCC(C)C here?
**A.** inactive

**Q.** Cc1occc1C(=O)Nc1ccc(C(=O)N2CCC(F)(F)/C(=C\C(=O)N3CCC(N4CCCCC4)CC3)c3ccccc32)cc1 was tested. Which outcome did it give?
**A.** inactive

**Q.** Which outcome does the source give for O=C1O[C@H]([C@@H](O)CO)C(O)=C1O here?
**A.** inactive

**Q.** How did the AC50 turn out when NC(=O)c1nc(-c2cccc(-c3cc(F)ccc3OCC(F)(F)C(F)(F)F)c2)n[nH]1 was run?
**A.** 44 µM (active)

**Q.** With CC(C)(C)c1csc(-c2cc3cc(OCc4ccccc4CC(=O)O)ccc3o2)n1 as the compound, how does the AC50 read?
**A.** 13 µM (active)

**Q.** Which AC50 does the source give for O=C(Nc1ccc(Cl)cc1)Nc1ccc(Cl)c(Cl)c1 here?
**A.** 0.284 µM (active)

**Q.** How did the outcome turn out when CC(C)(O)c1ccc(CNC(=O)c2cccnc2Oc2ccc3nonc3c2)cc1 was run?
**A.** inactive

**Q.** For c1ccc(C[n+]2cccc3ccccc32)cc1, which outcome is on record?
**A.** inactive

**Q.** With O=C=NCCCCCCN=C=O as the compound, how does the outcome read?
**A.** inactive

**Q.** Which AC50 does the source give for CCOC(=O)O[C@H](C)OC(=O)c1ccc2c(c1)cc(C(=O)NC1CCN(C(C)C)CC1)n2Cc1cc(-c2ccc(Cl)s2)on1 here?
**A.** 5.16 µM (active)

**Q.** With O=c1[nH]sc2ccccc12 as the compound, how does the AC50 read?
**A.** 3.22 µM (active)

**Q.** For OC12N=C(c3ccccc3)SC1Cc1cc(Cl)ccc12 (centres undefined), which outcome is on record?
**A.** inactive

**Q.** For Cc1cccc2ccccc12, which outcome is on record?
**A.** inactive
